CYP2C19 inhib = inhibitors of human CYP2C19; P33261; CYP2C19 Supersomes, luciferin-H EGE luminescence, 30 min; inhibition, % at 5 µM; hit rate 21% among 96,000;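 active = CYP2C19 inhibition above a set limit at 5 µM in the primary screen, cut at about 50% in these data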
CYP2C19 activ = cytochrome P450 2C19 (human) activation; AID 1025; P33261; activation factor at 5 µM; recombinant CYP2C19, luciferin-H EGE luminescence; active compounds read high; 0 = fully inhibited enzyme, 1 = untreated enzyme; 96,000 tested, under 10 active;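 active = activation factor of at least 2 at 5 µM in the primary screen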
CYP2C9 inhib = human CYP2C9 inhibition; P11712; CYP2C9 Supersomes, luciferin-H conversion, luminescence; inhibition, % at 5 µM; hit rate 20% among 96,000; AID 777;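 active = blocking of liver enzyme CYP2C9 beyond about 50% at 5 µM, limit read from the data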
Target sequence (P11712 whole entry, looked up): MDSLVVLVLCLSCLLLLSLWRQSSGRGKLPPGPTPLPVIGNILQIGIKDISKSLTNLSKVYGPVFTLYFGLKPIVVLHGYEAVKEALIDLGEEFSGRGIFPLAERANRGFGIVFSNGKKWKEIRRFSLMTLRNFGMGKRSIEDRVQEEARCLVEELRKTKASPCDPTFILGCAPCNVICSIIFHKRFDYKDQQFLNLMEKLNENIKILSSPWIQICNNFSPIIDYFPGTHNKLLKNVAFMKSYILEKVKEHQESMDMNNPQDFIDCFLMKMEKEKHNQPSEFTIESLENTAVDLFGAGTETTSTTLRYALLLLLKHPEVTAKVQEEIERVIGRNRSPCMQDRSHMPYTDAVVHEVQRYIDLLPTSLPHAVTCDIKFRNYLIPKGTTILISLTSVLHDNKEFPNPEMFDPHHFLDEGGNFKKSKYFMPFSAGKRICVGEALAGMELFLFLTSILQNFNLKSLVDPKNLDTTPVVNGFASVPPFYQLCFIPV
sEH inh = blocks human soluble epoxide hydrolase activity; hit rate 0.34% among 91,000; P34913; recombinant human sEH enzymatic activity assay; AID 707; inhibition, % at 2 µM; in the data active = inhibition above about 80%
sEH act = soluble epoxide hydrolase (human) activation; P34913; purified human sEH enzymatic activity, activator screen; activation, % at 2 µM; hit rate 0.04% among 91,000; AID 717; in the data active = activation above about 37%
CYP2C9 act = CYP2C9 (human) activation | recombinant CYP2C9, luciferin-H conversion, luminescence; active compounds read high; factor 1 = untreated enzyme, 0 = blocked | activation factor at 5 µM | hit rate 1.4% among 96,000 | AID 1024;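 active = activation factor of 2 or more for CYP2C9 at a 5 µM dose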
Of the large screens only hits and unclear results are named; the others gave an inactive call. Sampled rows, rich in hits. Any-hit rate of the full collection: about 27%.

Cc1ccc(-c2cc(-c3ccc(F)cc3)nc(N)c2C#N)o1	CYP2C9 inhib 52.2
CC1=C(C#N)C(NC(=O)C2CC2)(C(F)(F)F)C(=O)N1 (configuration not stated)	none
CSC1=C(C#N)C2(CCCC2)C(C#N)=C(N)N1	CYP2C19 inhib 76.9, CYP2C9 inhib 63.0
CCn1nccc1C(=O)Nc1ccc(Cl)cn1	CYP2C19 inhib 59
CCOC(=O)c1c(CSC(=N)N)n(-c2ccc(C)cc2)c2cc(Br)c(OC(C)=O)cc12	CYP2C9 inhib 65
CC1=C(C(=O)Nc2ccccc2)C2(CCCCC2)C(C#N)=C(SCC(N)=O)N1	none
COc1ccc(C(=O)c2ccc(N3CCN(C(=O)c4ccc(F)cc4)CC3)c(F)c2)cc1Br	CYP2C19 inhib 66
COc1ccc(CCNC(=O)c2oc3ccc(S(=O)(=O)N4CCOCC4)cc3c2C)cc1OC	CYP2C9 inhib 73.2
Cc1cccn2c(=O)c3cc(C#N)c(=N)n(CC4CCCO4)c3nc12 (configuration not stated)	none (no result: CYP2C19 inhib, CYP2C19 activ, CYP2C9 inhib, CYP2C9 act)
COc1ccc(Cl)cc1NC(=O)N1CCN(S(C)(=O)=O)CC1	none
Cc1cc(C(=O)COc2ccc(-c3nnco3)cc2)c(C)n1Cc1ccccc1	CYP2C19 inhib 60, CYP2C9 inhib 62
CS(=O)(=O)N(Cc1nnc(-c2cccs2)o1)c1ccc(Cl)cc1F	CYP2C19 inhib 98.8, CYP2C9 inhib 87.6
N#Cc1c(C(F)(F)F)cc(-c2ccccc2)nc1SCc1nc(N)nc(N2CCOCC2)n1	CYP2C19 inhib 81, CYP2C9 inhib 80 (no result: sEH inh, sEH act)
Cn1c(Cl)nc2c1c(=O)n(Cc1cccc(Br)c1)c(=O)n2C	CYP2C19 inhib 94.1 (no result: sEH inh, sEH act)
COc1ccccc1OCC(=O)NCc1ccco1	none
Cc1ccc(NC(=S)NNC(=O)c2ccccc2OC(F)F)cc1	CYP2C9 inhib 56
CC(=O)N1CCc2cc(C(=O)CN3CCN(c4cccc(Cl)c4)CC3)ccc21	CYP2C9 inhib 84.5 (no result: sEH inh, sEH act)
CN1C=CC=C/C1=C1\SC(=S)N(C2CCCCC2)C1=O	CYP2C19 inhib 57.6
Cn1c(N2CCCC2)nc2c1c(=O)n(Cc1cccc(F)c1)c(=O)n2C	CYP2C9 inhib 80.9
CCCNC(=O)Cn1c(=O)oc2ccccc21	CYP2C19 inhib 74
O=C(NCc1ccc2c(c1)OCO2)C1CCCN1C(=O)Nc1cccc(F)c1 (configuration not stated)	none (no result: CYP2C19 inhib, CYP2C19 activ, CYP2C9 inhib, CYP2C9 act)
O=C(NCC1CCCO1)C1C2C=CC3(CN(Cc4cccs4)C(=O)C13)O2 (configuration not stated)	none
Cc1ccsc1C(=O)NC(C)c1ccc2c(c1)OCO2 (configuration not stated)	none (no result: CYP2C19 inhib, CYP2C19 activ, CYP2C9 inhib, CYP2C9 act)
CC(=O)Nc1cc(NC(=O)CCCC(=O)O)ccc1Cl	none
COc1cccc(CC(=O)NCC2COc3ccccc3O2)c1OC (configuration not stated)	CYP2C19 inhib 64
O=C(CSc1nc2c([nH]c3ccccc32)c(=O)n1-c1cccc(Cl)c1)N1CCOCC1	none (no result: CYP2C19 inhib, CYP2C19 activ, CYP2C9 inhib, CYP2C9 act)
CCN(CC)S(=O)(=O)c1ccc(NC(=O)CC(NC(C)=O)c2ccccc2)cc1 (configuration not stated)	CYP2C9 inhib 86.1
COc1ccc(-n2c(SCC(=O)Nc3ccccc3)nnc2-c2ccc(NS(=O)(=O)c3ccc(C)cc3)cc2)cc1	none
Cn1c(=O)c2c(n(C)c1=O)=NC1(CCCCC1)N=2	none
Cc1ccc(NC(=O)CS(=O)Cc2nc(-c3ccc(C)cc3)oc2C)cc1 (configuration not stated)	CYP2C9 inhib 60.2
COCCn1c(SCc2nnc(-c3ccccc3)o2)nc2sc3c(c2c1=O)CCC3	CYP2C9 inhib 87
CCCn1nc(Oc2nc(NCC)nc(NC(C)C)n2)ccc1=O	none
C=CCn1cc(C(=O)NCCCOCC)c(=O)c2cc(S(=O)(=O)N(CC)CC)ccc21	CYP2C9 inhib 55.7
COc1ccc(CN(Cc2nc3ccccc3c(=O)[nH]2)C(=O)C(C)(C)C)cc1	none
CCOC(=O)c1cnn(-c2ncnc3c2oc2ccccc23)c1N	none (no result: sEH inh, sEH act)
COc1ccccc1CNC(=O)CN1C(=O)C(C)N(c2ccc(C)cc2)C1=O (configuration not stated)	none
NS(=O)(=O)c1cc(C(=O)N2CCc3ccccc32)c(Cl)cc1Cl	none
COc1ccccc1NC(=O)CN1CCN(c2ccccc2F)CC1	CYP2C19 inhib 88.4, CYP2C9 inhib 65.9
CC(=O)/C=N/Nc1ccccc1	CYP2C9 inhib 60
O=C(C1CCC1)N1CCc2cc(S(=O)(=O)Nc3ccc4c(c3)OCO4)ccc21	none (no result: CYP2C19 inhib, CYP2C19 activ, CYP2C9 inhib, CYP2C9 act)
CC1Cc2ccccc2N1C(=O)c1ccc2snnc2c1 (configuration not stated)	CYP2C19 inhib 81.2
Nn1c(COc2ccccc2)nc2ccccc2c1=O	CYP2C19 inhib 51.8
Cc1ccc(C(=O)NNC(=S)Nc2cccc3ccccc23)s1	CYP2C9 inhib 65.2
COc1ccc(CCN2C(=O)C3C4C=CC(C4)C3C2=O)cc1OC (configuration not stated)	CYP2C19 inhib 57
O=C(Nc1ccc(S(=O)(=O)N2CCCC2)cc1)c1cccnc1	CYP2C9 inhib 70.8
CN(C)C(=O)N1CCC(C(=O)NCc2ccccc2)CC1	none (no result: sEH inh, sEH act)
O=C(Nc1ccccc1C(=O)NCc1ccc(Cl)cc1)c1ccco1	CYP2C9 inhib 58
Cc1ccc2[nH]c(=O)c(C(c3nnnn3CC3CCCO3)N3CCCc4ccccc43)cc2c1 (configuration not stated)	CYP2C9 inhib 59.8
Cc1scc(C(=O)N2CCN(S(C)(=O)=O)CC2)c1-c1ccccc1	CYP2C19 inhib 96.8
O=C(O)CCCCCNC(=O)c1ccccc1Br	none
O=C(c1cccc(C(=O)N2CCN(c3ccccc3)CC2)c1)N1CCN(c2ccccc2)CC1	none
CSc1ccccc1-c1nnc(-c2ccccc2)o1	CYP2C9 act 2.4
O=c1oc2ccccc2n1CCCOc1ccccc1	CYP2C19 inhib 98, CYP2C9 inhib 70 (no result: sEH inh, sEH act)
NC(=O)CSc1nnc(-c2cccs2)n1-c1ccccc1	none
Cc1c(Cl)cccc1NC(=O)CCC(=O)NNC(=O)c1ccccc1Cl	none
COc1ccccc1NC(=O)C1=C(C)Nc2nc(CCCO)nn2C1c1cccnc1 (configuration not stated)	none
O=C(NC1CCCCCC1)C1CCN(C(=O)Cc2ccccc2)CC1	none
CCn1c(COc2ccccc2)nnc1SCC(=O)CC(=O)Nc1ccccc1OC	CYP2C9 act 2.1
COc1ccccc1/C=C/C=N/n1c(COc2ccccc2)n[nH]c1=S	none
CC1CN(C(=O)CN2C(=O)c3ccccc3S2(=O)=O)CC(C)O1 (configuration not stated)	none
CC(/C=C/c1ccc2c(c1)OCO2)=N/NC(=O)CNc1ccc(C)cc1	none (no result: CYP2C19 inhib, CYP2C19 activ, CYP2C9 inhib, CYP2C9 act)
Cc1cc(C(F)(F)F)nn1CC(=O)N1CCOCC1	none
COc1cccc(-c2cc(C(=O)N3CCCCCC3)no2)c1	none

Screening data deposited in PubChem BioAssay by several laboratories.
